Pf growth 48h = Primary qHTS for delayed death inhibitors of the malarial parasite plastid, 48 hour incubation; Potency, µM (series often up to 28.7 µM), without a hit: top-dose activity change, negative = inhibition, actives largely listed as inhibitors; P. falciparum luciferase growth in erythrocytes, 48 h; hit rate 5.9% among 310,000; further: potency means the concentration at half of the fitted maximal effect
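Luciferase-expressing P. falciparum in infected erythrocytes (2% hematocrit, 0.1% parasitemia final) in RPMI 1640/0.5% Albumax were exposed to compound for 48 hours at 37 C, 5% CO2; growth read as luminescence.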
Pf growth 96h = Primary qHTS for delayed death inhibitors of the malarial parasite plastid, 96 hour incubation; P. falciparum luciferase reporter growth, 96 h; Potency, µM (doses to about 28.7 µM), for inactives: at the highest dose activity change, negative = inhibition, most hits filed as inhibitors; AID 504834, 2011; hit rate 6.9% among 320,000; further: potency means the concentration at half of the fitted maximal effect
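Erythrocytes infected with luciferase-expressing P. falciparum were dispensed at 2% hematocrit and 0.05% parasitemia (final), then incubated with compounds 96 hours at 37 C in 5% CO2. Luminescence after detection reagent addition reported growth.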
HCMV antiviral = qHTS Assay for inhibitors of the human cytomegalovirus (HCMV); HFF cells, HCMV-luciferase reporter, 72 h; active compounds read low; activity change, negative = inhibition, % at 57.5 µM; hit rate 4.5% among 410,000; in the data active means activity change below about -60%; inconclusive means no clear call, values can overlap the other calls; inactive means above about -39%
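Screen run at 2 compound doses on HFFs infected with reporter HCMV, MOI 1 PFU/cell. Luciferase activity from cell lysates at 72 h post infection gave inhibition relative to buffer-only and Salinomycin wells.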
HCV inh = qHTS Assay for Inhibitors of Hepatitis C Virus (HCV) | Potency, µM (titrated, usually from 41.8 µM), inactives show at the top dose activity change, negative = inhibition, usual class: inhibitors | Huh7.5.1 HCVcc-Cre infection, luciferase reporter, 44 h | AID 651820, 2012 | hit rate 3.4% among 340,000; further: potency means the concentration at half of the fitted maximal effect
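A cell-based infection assay in which seeded cells (1,000 per well) receive test compound after 4 h, are inoculated with HCVcc-Cre at approximately 0.5 moi, and are incubated 44 h before luminescence detection.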
Numbers without * were called inactive; i = inactive; ? = inconclusive; / = no result shown; [ ] = another dose, or the depositor's remark. Sampled rows, rich in hits. Any-hit rate of the full collection: about 13%. Unless noted, the call rests on the fitted dose curve; in most records, active means well fitted inhibition curve with a large enough effect; inconclusive means small, poorly fitted or top-dose-only effect, or another doubt; inactive means no such curve, though single readings can be large or run the other way. On the % scale 0 is the no-effect control and ±100 the full control effect.

SMILES	Pf growth 48h	Pf growth 96h	HCMV antiviral	HCV inh
Cc1ccc(C)c(N2CCN(C(=O)c3cc(C)nc4c3c(C)nn4-c3cccc(F)c3)CC2)c1	/	/	17.5	/
CC(C)(C)c1ccc(NC(=S)NCc2cccnc2)cc1	3.9%	-1.9%	-13.2	31.6µM*
COc1cc(-c2noc(C)c2C#CC2(N)CCCCC2)cc(OC)c1OC	?	1.85µM*	102.4	?
CCCCNc1ncnc2c1cnn2-c1ccc(Cl)cc1	45.3%	128.4%	105.2	10µM*
CC(=O)c1cccc(N=Nc2c(C)[nH]c3ccccc23)c1	18.4%	?	18.5	?
COc1ccc(/C=C/C(=O)c2ccc(Cl)s2)cc1O	/	14.4%	14.7	-5.0%
COc1cccc(-c2ncn(CCc3ccccc3OC)c2C(C)C)c1	/	/	-100.9*	/
NC1=NC(=O)/C(=C\c2ccc(O)c([N+](=O)[O-])c2)S1	6.5%	31.7%[5.75 µM]	-30.4	-4.4%
NCc1nc2cccnc2n1Cc1ccccc1Cl	/	/	3.5	/
O=C(NC1CC1)c1ccc2c(c1)ncn2C1CCCC1	55.7%	54.0%	-8.0	2.9%
COc1ccc(N(CC(=O)NCc2ccccc2OC)S(=O)(=O)c2c(C)nn(C)c2C)cc1	/	46.3%	-10.9	5.6%
COc1cc(/C=C2\COC/C(=C\c3cc(OC)c(OC)c(OC)c3)C2=O)cc(OC)c1OC	0.37µM*	0.828µM*	-97.7*	1µM*
Cc1[nH]c2ccccc2c1C(=O)CCl	?	10.4µM*	?	?
Cn1c(=O)c2c(nc(SCC(=O)N3CCc4ccccc4C3)n2C)n(C)c1=O	-0.3%	10.4µM*	17.5	-12.0%
Cc1ccc(OCCSc2nc3ccccc3n2CC(=O)N2CCCCC2)cc1C	/	/	-8.8	/
CCC(C(=O)Nc1cccc(Cl)c1C)n1nc(C)c2sc3ccccc3c2c1=O (centres undefined)	/	/	-10.3	/
CCc1ccc(S(=O)(=O)c2nnn3c2nc(Nc2cc(OC)cc(OC)c2)c2cc(Cl)ccc23)cc1	/	/	4.1	/
CCC[C@H]1[C@@H](NC(=O)NCc2ccco2)CC[C@@]23CCCN2C(=O)CCC[C@@H]13	/	/	-21.9	/
Cc1ccccc1OCCSc1nnc(-c2ccc([N+](=O)[O-])cc2)o1	/	/	14.4	/
COc1cc(C)ccc1OCCSc1nc2ccc(NC(C)=O)cc2s1	/	/	-21.5	/
CCOc1ccc(S(=O)(=O)NCc2ccncc2)cc1NC(=O)c1ccccc1	0.9%	?	-87.5*	1.78µM*
Fc1ccccc1C1c2cccn2CCN1C(=S)Nc1cccc(Br)c1 (centres undefined)	9.28µM*	-27.2%	4.1	9.7%
Cc1ccccc1NC(=O)CSc1nc2c(oc3ccccc32)c(=O)n1-c1ccccc1F	/	/	-9.7	/
Cc1cc(C)c2nc(NNC(=O)c3cc(-c4cccs4)nc4ccccc34)sc2c1	1.85µM*	3.29µM*	-20.5	10µM*
CCOc1cc(CNc2cccc3ccccc23)cc(Br)c1OCC(=O)NC(C)(C)C	/	9.28µM*	/	?
SMILES	Pf growth 48h	Pf growth 96h	HCMV antiviral	HCV inh
Cc1nn(-c2nc3ccccc3[nH]2)c(N)c1-c1ccccc1	53.4%	-19.0%	37.8	31.6µM*
CN(C)c1cccc(NC2=CC(=[N+]3CCOCC3)CC(C)(C)C2)c1	/	?	47.5	7.9%
CC(C)(C)C1CCC2(CC1)SCC(=O)N2c1ccccc1 (centres undefined)	11.7µM*	95.0%	-16.9	12.2%
CC(=O)Nc1ccc(NC(=O)c2cc(C3CC3)nc3c2cnn3C(C)C)cc1	?	-24.8%	-5.5	10µM*
COc1ccccc1NC(=O)N(Cc1ccco1)Cc1cc2cc(C)cc(C)c2[nH]c1=O	?	?	-11.7	3.16µM*
CS(=O)(=O)c1ccc2nc(NC(=O)Nc3ccc(Cl)c(Cl)c3)sc2c1	-22.4%	47.2%	-37.6	-2.9%
COC(=O)c1c(C(=O)OC)c2ccccn2c1C(=O)c1ccc([N+](=O)[O-])cc1	-23.3%	-19.8%	-101.9*	-6.9%
COC(=O)C(CCSC)NC(=O)Cn1ncc2c(=O)oc3ccc(C)cc3c21 (centres undefined)	24.3%	14.7µM*	16.6	9.4%
CCCCNC(=S)N(C)/N=C/c1c(F)c(F)c(F)c(F)c1F	-3.7%	-4.2%	?	-9.1%
COc1ccc(C(=O)NC2CCc3ccccc32)cc1OC1CCN(C(C)=O)CC1 (centres undefined)	?	13.1µM*	23.1	6.1%
CCOc1ccc(N(CC)S(=O)(=O)N2CCCC(C(=O)Nc3ccc(OC)c(OC)c3)C2)cc1 (centres undefined)	/	/	-3.9	/
Clc1ccc(-n2ncc3c(NCCCn4ccnc4)ncnc32)cc1	/	/	41.1	11.2µM*
C=CCn1c(C)cc(/C([O-])=C(/C(=S)Nc2ccc(OC(F)F)cc2)[n+]2ccc(N(C)C)cc2)c1C	?	3.7µM*	?	?
COc1ccc(C)cc1S(=O)(=O)N1CCCC(C(=O)N2CCN(c3ccccc3)CC2)C1 (centres undefined)	7.38µM*	10.4µM*	-69.0*	?
COc1cccc(CC(NC(C)=O)C(=O)NC2CCN(S(=O)(=O)c3cccc4ccccc34)CC2)c1 (centres undefined)	/	11.7µM*	7.6	?
CC(C)OCCCN1CN(S(=O)(=O)c2ccccc2)c2nc3ccccc3nc21	?	3.4%[5.75 µM]	186.9	11.7%
COc1cccc(CNC(=O)CCCn2ncn3c(cc4occc43)c2=O)c1	?	4.65µM*	24.8	-2.6%
COc1ccc(CN(C(=O)CSc2nnc(-c3ccc(F)cc3)o2)c2ccc(F)cc2)cc1	-22.6%	-1.5%	-18.1	?
COc1cc(C(C[N+](=O)[O-])c2c(N)n(C)c(=O)n(C)c2=O)ccc1O (centres undefined)	0.0%	-18.9%	-70.7*	?
CCCC(=O)NC(NC(=S)Nc1ccc(N=Nc2ccccc2)cc1)C(Cl)(Cl)Cl (centres undefined)	?	49.4%	-70.1*	10µM*
CCOCCCNC(=O)c1ccc2c(c1)NC(=O)C(CS(=O)(=O)Cc1ccc(F)cc1Cl)N2 (centres undefined)	/	/	-15.1	/
Cn1c(=O)c2c(ncn2C[C@@H](O)CO)n(C)c1=O	-4.0%[12.8 µM]	11.7%[12.8 µM]	/	/
CC(C)=CCC/C(C)=C/CNC(=O)C[C@H]1C[C@H](C(=O)N2CCOCC2)[C@@]2(CCC3CCCC3)c3[nH]c4cc(CCC(=O)N(C)C)ccc4c3CCN2C1=O	/	/	-107.9*	11.2µM*
Cc1ccc(C(=O)Nc2nnc(SCc3cc(=O)c4c(C)ccc(C)c4[nH]3)s2)cc1	/	/	0.9	/
Cc1ccccc1N(CC(=O)NCCSCc1ccccc1)S(C)(=O)=O	-14.1%	11.7µM*	22.1	3.9%
CN1CCN(c2ccc(Cl)cc2NC(=O)c2nn(-c3ccccc3)c(=O)c3ccccc23)CC1	-18.2%	14.7µM*	14.7	?
CCC(C)c1ccc(NC(=S)NCCn2cc(Cl)cn2)cc1 (centres undefined)	9.28µM*	?	114.7	-11.6%
Cc1ccc(C)c(N2CCN(C(=O)c3ccc(NC4=NC5CS(=O)(=O)CC5S4)cc3)CC2)c1 (centres undefined)	-0.8%	10.4µM*	-8.2	8.1%

From PubChem BioAssay
